# Data: publication PMC13083723 (Patterns, 2026)
# Among all 5,400 compounds or so, about 190 (3.5%) showed an effect of 50% or more. The sample as a whole holds a higher share of strong results than the screen did.
# Tested on: Vero-E6
# Assay: primary screen, phospholipidosis by LipidTOX staining; higher = more effect of the substance
# Settings: 10 µM
# Method in brief: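 Single-concentration screen at 10 μM, with DMSO 0.1 v/v % and amiodarone 10 μM as controls. Read-out is LipidTOX Red phospholipid staining, which tolerates aldehyde fixation, in Vero-E6 cells.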
row,Structure (SMILES),result_ITMP [%]
1,CCOc1cc2ncc(C#N)c(Nc3ccc(OCc4cccc(F)c4)c(Cl)c3)c2cc1NC(=O)/C=C/CN(C)C,-0.47
2,CCOC(=O)c1cc2ccc(O)cc2oc1=O,-3.11
3,CN(C)CC(O)Cn1c2ccc(Br)cc2c2cc(Br)ccc21 (stereo not shown),28.6
4,Cc1nc2ccc(Oc3ccc(F)cc3)cc2c(=O)n1C[C@H]1CCCN(C(C)C)C1,56.3
5,CNCC/C=C/c1cccnc1,-4.64
6,O=C(O)CC/C=C\C[C@@H]1CO[C@H](c2ccccc2Cl)O[C@@H]1c1ccccc1O (racemic),-1.11
7,COc1cc[nH]c2ncc(C(=O)C(=O)N3CCN(C(=O)c4ccccc4)C[C@H]3C)c1-2,-6.29
8,N=C(N)SCCc1ccc(OCc2ccc([N+](=O)[O-])cc2)cc1,70
9,Nc1cccc(CNC(=O)c2ccc(Oc3ccc(OCc4cccc(F)c4)cc3)nc2)c1,-1.49
10,CN(C)CC/C=C1\c2ccccc2CSc2ccccc21,43.7
11,O=C(O)c1ccc(N[C@H]2O[C@H](CO)[C@@H](O)[C@H](O)[C@@H]2O)cc1,-5.7
12,Nc1ncnc2c1ncn2C1O[C@H](COP(=O)(O)OP(=O)([O-])OP(=O)([O-])O)[C@@H](O)[C@H]1O (stereo partly shown),6.44
13,Cc1cnc(Nc2ccc(N3CCN(C)CC3)cc2)nc1Nc1cccc(S(=O)(=O)NC(C)(C)C)c1,21.8
14,C[C@]12CC[C@@H](O)C[C@@H]1CC[C@@H]1[C@@H]2CC[C@]2(C)C(c3ccccc3)=CC[C@@H]12,-2.07
15,C=CC(=O)Nc1cc2c(Nc3ccc(F)c(Cl)c3)ncnc2cc1OCCCN1CCOCC1,4.03
16,CCOC(=O)c1ccc(OCCC2CCN(c3ccc(C)nn3)CC2)cc1,-2.25
17,Cc1cccc(C)c1-n1c(=O)c2cnc(Nc3ccc(N4CCN(C)CC4)cc3)nc2n2c3ccccc3nc12,81.7
18,CCCC(=O)[O-],-6.95
19,Cc1ccc(NC(=O)c2ccc(CN3CCN(C)CC3)cc2)cc1Nc1nc(-c2cccnc2)cs1,54
20,CC[C@H]1[C@@H](O)C2C3CC[C@H]([C@H](C)CCC(=O)O)[C@@]3(C)CCC2[C@@]2(C)CC[C@@H](O)C[C@@H]12 (stereo partly shown),-3.95
21,Nc1ncccc1-c1nc2ccc(-c3ccccc3)nc2n1-c1ccc(C2(N)CCC2)cc1,91.9
22,CCCC(CCC)C(=O)[O-],-5.85
23,Cc1ccc(C(=O)Nc2ccc(CN3CCN(C)CC3)c(C(F)(F)F)c2)cc1C#Cc1cnc2[nH]ncc2c1,6.57
24,CCCCCCCCC(=O)N[C@H](CN1CCCC1)[C@H](O)c1ccc2c(c1)OCCO2,63.4
25,CN1CCC(=C2c3ccccc3CCc3sccc32)CC1,42.6

row,Structure (SMILES),result_ITMP [%]
1,CN1C2CCC1CC(OC(c1ccc(F)cc1)c1ccc(F)cc1)C2 (stereo not shown),61.5
2,C[C@]12CCC(=O)C=C1CC[C@@H]1[C@@H]2C(=O)C[C@]2(C)C(=O)CC[C@@H]12,-0.84
3,Cc1onc(-c2ccccc2Cl)c1C(=O)N[C@@H]1C(=O)N2[C@@H]1SC(C)(C)[C@@H]2C(=O)[O-],4.56
4,O=C([O-])[C@@H](O)[C@@H](O)[C@H](O)[C@@H](O)C(=O)[O-],-1.82
5,C=CCCCCCCCCC(=O)[O-],1.9
6,C[C@H](CCC(=O)O)[C@H]1CC[C@H]2[C@@H]3CC[C@@H]4C[C@H](O)CC[C@]4(C)[C@H]3C[C@H](O)[C@]12C,0.11
7,CN1CCN(Cc2ccc(Nc3ncc(Cl)c(Nc4ccccc4S(=O)(=O)N(C)C)n3)cc2)CC1,1.65
8,c1cc(OCCN2CCCCC2)cc(-c2n[nH]c3ccc(-c4ncn[nH]4)cc23)c1,-0.52
9,CCc1cccc(CC)c1NC(=O)N1Cc2[nH]nc(NC(=O)c3ccc(N4CCN(C)CC4)cc3)c2C1,3.48
10,COc1cc2ncc(-c3ccccc3)nc2cc1OC,-10.1
11,CN1[C@@H](CC(=O)c2ccccc2)CCC[C@H]1C[C@H](O)c1ccccc1,13.8
12,CC[C@H](CC[C@@H](C)[C@H]1CC[C@H]2[C@@H]3CC=C4C[C@@H](O)CC[C@]4(C)[C@H]3CC[C@]12C)C(C)C,1.55
13,C=C1/C(=C\C=C2/CCC[C@]3(C)[C@@H]([C@H](C)/C=C/[C@@H](O)C4CC4)CC[C@@H]23)C[C@@H](O)C[C@@H]1O,-1.18
14,C[C@@H](O[C@H]1OCCN(Cc2nn[nH]c2CN(C)C)[C@H]1c1ccc(F)cc1)c1cc(C(F)(F)F)cc(C(F)(F)F)c1,71.2
15,CN1CCCC1CCSc1ccc(O)cc1 (stereo not shown),2.34
16,CCN(CC)CCOC(=O)C(c1ccccc1)C1CCCCC1 (stereo not shown),52
17,Cn1cnc2c(NCc3ccccc3)nc(NCCO)nc21,-1.91
18,CC(C)(CO)[C@@H](O)C(=O)NCCC(=O)[O-],1.43
19,COc1ccc2cccc(N3CCN(CCNC(=O)c4ccc(F)cc4)CC3)c2c1,14
20,COc1ccc(C[C@@H](C)[C@@H](C)Cc2ccc(OC)c(OC)c2)cc1OC,6.63
21,CN(C)CCCO[C@@H]1[C@H]2OC(C)(C)O[C@H]2O[C@@H]1[C@H](O)CO,-8.5
22,OC[C@@H](O)[C@@H](O)CO,-7.96
23,O=c1[n-]c(=O)n(Cl)c(=O)n1Cl,-11.2
24,CC(C)CCC[C@@H](C)[C@H]1CC[C@H]2[C@@H]3CCC4=CC(=NO)CC[C@]4(C)[C@H]3CC[C@]12C,-0.61
